Source: PubChem (National Center for Advancing Translational Sciences (NCATS))
Rows were chosen to be rich in hits. Some 21% of all compounds tested hit in one or more screens of this group.
Pf growth 96h = Primary qHTS for delayed death inhibitors of the malarial parasite plastid, 96 hour incubation. P. falciparum luciferase reporter growth, 96 h. Potency, µM (series often up to 28.7 µM), for inactives: at the highest dose activity change, negative = inhibition, actives largely listed as inhibitors. 6.9% of 320,000 active. AID 504834, 2011; further: potency means the concentration at half of the fitted maximal effect; on the % scale 0 is the no-effect control and ±100 the full control effect
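Delayed-death screen, second-generation endpoint: infected erythrocytes, 2% hematocrit, 0.05% parasitemia final; 96 hours at 37 C, 5% CO2; luciferase detection reagent; luminescence decrease equals reduced growth.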
CHX counter = Cycloheximide Counterscreen for Small Molecule Inhibitors of Shiga Toxin. cell reporter, cycloheximide protein synthesis inhibition counterscreen. max response, %. 12% of 300,000 active. AID 2314, 2010; in the data active means max response mostly above about 13%, no sharp cut-off; inactive means mostly below about 14%; further: read at 38.3 µM for the half of the compounds with a filed dose; 0% is about no effect
Shiga toxin inh = A qHTS for Small Molecule Inhibitors of Shiga Toxin; 9.2% of 290,000 active; inhibition, % at 38.7 µM; Vero cells, Shiga toxin protein synthesis inhibition reporter; AID 2315, 2010; in the data active means inhibition mostly above about 28%, no sharp cut-off; inactive means mostly below about 43%; further: 0% is about no effect
SARS PLpro yeast = qHTS of Yeast-based Assay for SARS-CoV PLP. S. cerevisiae expressing SARS-CoV PLpro, growth rescue. Potency, µM (highest dose often 32.9 µM), inactives show at the highest dose activity, positive = growth rescue, most hits filed as activators. 0.19% of 330,000 active. AID 485353, 2010; calls by dose curve; further: potency means the concentration at half of the fitted maximal effect; 0% is about no effect; nearly all actives have a fitted effect of over 55% in size
NS1 function inh = qHTS Assay for Inhibitors of Influenza NS1 Protein Function. Potency, µM (highest dose often 46.1 µM), inactives show at the highest dose activity, positive = more growth. 0.4% of 270,000 active. AID 2326, 2010; calls by dose curve; further: potency means the concentration at half of the fitted maximal effect; actives are rising curves; nearly all actives have a fitted effect of over 50% in size
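In this qHTS, NS1 from influenza A is expressed in budding yeast, where it slows growth. Cells are switched from glucose to 2% galactose medium (pH 6.0, -URA), treated with compound, and growth recovery is read at OD600.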
Pf growth 48h = Primary qHTS for delayed death inhibitors of the malarial parasite plastid, 48 hour incubation; 5.9% of 310,000 active; P. falciparum luciferase growth in erythrocytes, 48 h; Potency, µM (top dose mostly 28.7 µM), for inactives: at the top dose activity change, negative = inhibition, usual class: inhibitors; further: potency means the concentration at half of the fitted maximal effect; on the % scale 0 is the no-effect control and ±100 the full control effect
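Firefly luciferase activity from engineered P. falciparum reports growth; inhibitors lower the luminescent signal. Cultures contained 2% hematocrit erythrocytes at 0.1% final parasitemia.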
* hit, by the source's call; ? = inconclusive; . = no result shown; ! = not active in a repeat. Unless noted, the call rests on the fitted dose curve; in most records, active means well fitted inhibition curve with a large enough effect; inconclusive means small, poorly fitted or top-dose-only effect, or another doubt; inactive means no such curve, though single readings can be large or run the other way.

SMILES	Pf growth 96h	CHX counter	Shiga toxin inh	SARS PLpro yeast	NS1 function inh	Pf growth 48h
CC(C)(Oc1ccc(Cl)cc1)C(=O)N1CCN(c2ccccn2)CC1	.	-4	-12	?	-27%	15µM*
Cc1ccc(S(=O)(=O)C(CNC(=O)C(C)C)c2cccs2)cc1 (configuration not stated)	27%	-1	-10	8%	3%	4%
COc1ccc(OCC(=O)O/N=C(\N)c2ccc(OC)cc2)cc1	51%	8	25	-2%	-9%	52%
Nc1nc2ccccc2n1CCOc1ccc(F)cc1	15µM*	-1	-8	-5%	-5%	8.3µM*
COc1cc(C2NC(=O)NC(C)=C2C(=O)OC2CCCCC2)cc(Br)c1O (configuration not stated)	13µM*	-2	-9	2%	-4%	.
Cc1sc2ncnc(NCCc3ccc(S(N)(=O)=O)cc3)c2c1C	?	-2	-17	9%	1%	.
O=C(CCCC(=O)N(c1cccc(F)c1)C(C(=O)NC1CCCC1)c1ccc(O)cc1)Nc1ccccn1 (configuration not stated)	-1%	-2	-2	3%	-14%	?
CC(NC(=O)/C=C/c1ccc(Br)cc1)c1ccc(Cl)cc1 (configuration not stated)	-11%	-5	-9	11%	3%	-11%
Cc1nc(N2CCN(Cc3nc4ccccc4[nH]3)CC2)c2oc3ccccc3c2n1	5.9µM*	7	29	-4%	-94%	?
CCC(=O)OC1(C(=O)CCl)[C@@H](C)C[C@H]2[C@@H]3CCC4=CC(=O)C=C[C@]4(C)[C@@]3(F)[C@@H](O)C[C@@]21C (some centres not stated)	5.2µM*	.	.	.	.	2.3µM*
CCc1ccc(CNC(=O)C2Cc3cc(S(=O)(=O)N4CCCC4)ccc3N2C(C)=O)cc1 (configuration not stated)	?	-3	4	4%	-6%	-5%
COc1ccc(Nc2ncnc3ccccc23)cc1	.	30*	71*	4%	-1%	132%
O=C(Cn1ccc([N+](=O)[O-])n1)N1CCCc2ccccc21	196%	54*	127*	-1%	17%	140%
Cc1cc(C)nc(-n2nc(C)cc2Nc2ccccc2)n1	.	-1	-5	-8%	-14%	8.3µM*
[N-]=[N+]=CC(=O)CC[C@H](N)C(=O)O	.	.	.	.	-1%	.
Cc1cc(SCC(=O)O)nc2ccccc12	15%	-2	-18	1%	-2%	12%
Cc1ccc(C(=O)c2cn[nH]c2-c2cc(Cl)ccc2O)cc1	?	-1	7	-21%	-123%	24%
CN(C)c1nc(NCc2ccccc2)nc(N/N=C/c2ccc3c(c2)OCO3)n1	?	-3	-2	-10%	-1%	12µM*
COc1cccc(Oc2nnnn2-c2ccccc2)c1	?	33*	146	1%	-34%	140%
CCN(Cc1nc(-c2ccccc2)no1)C(=O)c1ccoc1C	99%	-3	4	1%	-3%	-18%
CS(=O)(=O)c1ccc(Oc2ccc(-c3nnco3)cc2)c([N+](=O)[O-])c1	10%	17	38	-1%	-2%	13%
Cc1cc(/C(N)=N/OC(=O)Nc2ccccc2)no1	55%	24*	42*	1%	-5%	59%
O=C(Nc1ccnn1C1CCN(C(=O)Cc2ccccc2F)CC1)C1CC1	115%	-1	12	-2%	7%	11%
Cc1ccc2nc(SCC(=O)Nc3cc(C)on3)c(C)cc2c1	?	2	-4	-2%	-9%	21%
CC(=O)Oc1cccc(C)c1	-1%	75*!	183*!	.	.	-2%
CC1CCCCN1CCCNC(=O)CCCN1C(=O)c2cccnc2Sc2ccccc21 (configuration not stated)	?	7	-2	1%	-2%	12%
CC1C(C#N)=C(N)OC2=C1C(=O)CC(C)(C)C2 (configuration not stated)	13µM*	1	21	4%	-2%	.
CN(C)c1ccc(/C=N/Nc2nncc3ccccc23)cc1	-4%	28*	109*	-9%	-11%	-124%
